# PubChem BioAssay (NCI)
# The panel holds about 79,000 compounds, 15% with a hit somewhere; the sample as a whole holds those more often. A number with no mark means an inactive call. Active and inactive are the calls of the source. No stated cut-off is given here; in the data, active means growth inhibition above about 70%; inactive means the rest.
# Test: NCI Yeast Anticancer Drug Screen. Data for the bub3 strain (AID 167)
# Details: S. cerevisiae bub3 mutant strain, at 50.0 µM (retest, dose inferred, filed as 5.0), hits give high values
# Method in brief: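 Compounds were applied to a genetically altered yeast strain carrying a cell-cycle control defect. Growth inhibition was scored against vehicle-treated controls.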
row,SMILES,growth inhibition
1,CCOc1ccccc1/C=C1\NC(=O)N(/C=C2\C(=O)Oc3ccccc3C2=O)C1=O,96% (active)
2,CC(NNC(=S)N1CCCC1)c1ccc2ccccc2n1 (stereo not given),97% (active)
3,N#Cc1c(-c2ccc(Cl)cc2)c(C#N)c(=O)n(NS(=O)(=O)c2ccccc2)c1S,88% (active)
4,CC(C)/C=C1\CCOC1=O,4%
5,c1ccc(Nc2nnc3nc(-c4ccccc4)c(-c4ccccc4)nn23)cc1,39%
6,O=C(NC(c1ccccc1)N1CCOCC1)c1ccccc1 (stereo not given),-2%
7,N[C@@H]1CCCC[C@@H]1N.O=C([O-])CN(CP(=O)([O-])[O-])CP(=O)([O-])[O-].[Pt+2],89% (active)
8,C/C=C\C(/C=C/C)(C(=O)OCCN(C)C)C(/C=C\C)(/C=C/C)C(=O)OCCN(C)C (stereo not given),95% (active)
9,COc1ccc(CCNC(=S)/N=C\C(C(=O)c2ccccc2)=C(\O)c2ccccc2)cc1OC,99% (active)
10,Cc1ccccc1C1SCc2nc3ccccc3n21 (stereo not given),-1%
11,O=C(Nc1ccc(Cl)cc1)Nc1nnc(/C=C/c2ccc(Cl)c(Cl)c2)o1,7%
12,Cc1c(CCCl)c(N=[N+]=[N-])n2c(nc3ccccc32)c1C#N,57%
13,O=C(OCCCC(C(=O)c1ccccc1)=P(c1ccccc1)(c1ccccc1)c1ccccc1)c1ccccc1,99% (active)
14,O=C(c1ccccc1)c1ccc(Cl)cc1,0%
15,O=C1C(C(O)(C(F)(F)Cl)C(F)(F)Cl)CCCC1C(O)(C(F)(F)Cl)C(F)(F)Cl (stereo not given),99% (active)
16,CCN(CC)C(=S)N=Nc1c(O)[nH]c2ccccc12,99% (active)
17,c1csc(-c2nnc(C34CC5CC(CC(C5)C3)C4)o2)c1,98% (active)
18,C/C(O)=C(/C=N/C(=S)Nc1ccc(S(N)(=O)=O)cc1)C(=O)Nc1ccccc1C,-6%
19,CC(C)(Oc1ccc(-c2cccc3ccccc23)cc1)C(=O)O,54%
20,CCc1scc(C)[n+]1CC(=O)c1cccc([N+](=O)[O-])c1,25%

row,SMILES,growth inhibition
1,O=C1CCC(C(c2ccccc2)(c2ccccc2)c2ccccc2)CC1=O (stereo not given),99% (active)
2,Clc1ccc(C2SCc3nc4ccccc4n32)cc1Cl (stereo not given),96% (active)
3,OC(CBr)c1c(Br)ccc2ccccc12 (stereo not given),77% (active)
4,O=C1OC(c2cccc(Cl)c2)Sc2ccccc21 (stereo not given),94% (active)
5,c1ccc(N2CCN(c3ccccc3)C2Cc2c[nH]c3ccccc23)cc1,98% (active)
6,CC(=O)c1sc(Nc2ccc(Cl)c(Cl)c2)nc1C,56%
7,Cc1ncn(-c2ccccc2O)c1C,-27%
8,C[n+]1c(/C=C/c2ccc(N3CCCC3)cc2)sc2ccccc21,98% (active)
9,COc1ccc(-c2c(C#N)c(S)n(NS(=O)(=O)c3ccc(C)cc3)c(=O)c2C#N)cc1,95% (active)
10,N#Cc1c(-c2ccc(Cl)c(Cl)c2)c(-c2ccc(Cl)c(Cl)c2)nn(CCO)c1=O,97% (active)
11,NCc1ccc(O)c(O)c1O,82% (active)
12,C[CH2][Sn]([CH2]C)([O]C(=O)c1cc(OC)c(OC)c(OC)c1)[O][Sn]([CH2]C)([CH2]C)[O]C(=O)c1cc(OC)c(OC)c(OC)c1,94% (active)
13,C=CCNCCC1CCCCCC1,97% (active)
14,Cc1ccc(/C=C/C(=O)/C=C/c2ccc(C)o2)o1,68%
15,CCCC(=O)c1cc(O)c(O)c(CN(C)Cc2cc(Cl)cc(C)c2O)c1O,97% (active)
16,COC(=O)/C(C#N)=C/c1cc(OC)c(O)cc1Br,48%
17,O=C(/C=C/c1ccccc1)CCN1CCOCC1,100% (active)
18,c1cc2c(c3c1CN(C1CCCCC1)CO3)OCN(C1CCCCC1)C2,28%
19,CSc1nc2ccccc2s1,-1%
20,CC1(C)CC(=O)C(CSC(=O)c2ccccc2)=C(O)C1,-2%

# Same assay, conditions: S. cerevisiae bub3 mutant strain, at 50.0 µM, hits give high values
row,SMILES,growth inhibition
1,CCOc1ccccc1/C=C1\NC(=O)N(/C=C2\C(=O)Oc3ccccc3C2=O)C1=O,94.7% (active)
2,CC(NNC(=S)N1CCCC1)c1ccc2ccccc2n1 (stereo not given),98.2% (active)
3,N#Cc1c(-c2ccc(Cl)cc2)c(C#N)c(=O)n(NS(=O)(=O)c2ccccc2)c1S,70.8% (active)
4,CC(C)/C=C1\CCOC1=O,-0.55%
5,c1ccc(Nc2nnc3nc(-c4ccccc4)c(-c4ccccc4)nn23)cc1,36.1%
6,O=C(NC(c1ccccc1)N1CCOCC1)c1ccccc1 (stereo not given),83.4% (active)
7,N[C@@H]1CCCC[C@@H]1N.O=C([O-])CN(CP(=O)([O-])[O-])CP(=O)([O-])[O-].[Pt+2],99.3% (active)
8,C/C=C\C(/C=C/C)(C(=O)OCCN(C)C)C(/C=C\C)(/C=C/C)C(=O)OCCN(C)C (stereo not given),95.4% (active)
9,COc1ccc(CCNC(=S)/N=C\C(C(=O)c2ccccc2)=C(\O)c2ccccc2)cc1OC,98.8% (active)
10,Cc1ccccc1C1SCc2nc3ccccc3n21 (stereo not given),-6.4%
11,O=C(Nc1ccc(Cl)cc1)Nc1nnc(/C=C/c2ccc(Cl)c(Cl)c2)o1,-4.75%
12,Cc1c(CCCl)c(N=[N+]=[N-])n2c(nc3ccccc32)c1C#N,78.2% (active)
13,O=C(OCCCC(C(=O)c1ccccc1)=P(c1ccccc1)(c1ccccc1)c1ccccc1)c1ccccc1,23.4%
14,O=C(c1ccccc1)c1ccc(Cl)cc1,73.8% (active)
15,O=C1C(C(O)(C(F)(F)Cl)C(F)(F)Cl)CCCC1C(O)(C(F)(F)Cl)C(F)(F)Cl (stereo not given),99.7% (active)
16,CCN(CC)C(=S)N=Nc1c(O)[nH]c2ccccc12,91% (active)
17,c1csc(-c2nnc(C34CC5CC(CC(C5)C3)C4)o2)c1,86.3% (active)
18,C/C(O)=C(/C=N/C(=S)Nc1ccc(S(N)(=O)=O)cc1)C(=O)Nc1ccccc1C,67.5%
19,CC(C)(Oc1ccc(-c2cccc3ccccc23)cc1)C(=O)O,67.8%
20,CCc1scc(C)[n+]1CC(=O)c1cccc([N+](=O)[O-])c1,8.95%

row,SMILES,growth inhibition
1,O=C1CCC(C(c2ccccc2)(c2ccccc2)c2ccccc2)CC1=O (stereo not given),0.85%
2,Clc1ccc(C2SCc3nc4ccccc4n32)cc1Cl (stereo not given),96.8% (active)
3,OC(CBr)c1c(Br)ccc2ccccc12 (stereo not given),20.4%
4,O=C1OC(c2cccc(Cl)c2)Sc2ccccc21 (stereo not given),83.2% (active)
5,c1ccc(N2CCN(c3ccccc3)C2Cc2c[nH]c3ccccc23)cc1,99.2% (active)
6,CC(=O)c1sc(Nc2ccc(Cl)c(Cl)c2)nc1C,81.8% (active)
7,Cc1ncn(-c2ccccc2O)c1C,-5.75%
8,C[n+]1c(/C=C/c2ccc(N3CCCC3)cc2)sc2ccccc21,98.2% (active)
9,COc1ccc(-c2c(C#N)c(S)n(NS(=O)(=O)c3ccc(C)cc3)c(=O)c2C#N)cc1,43.8%
10,N#Cc1c(-c2ccc(Cl)c(Cl)c2)c(-c2ccc(Cl)c(Cl)c2)nn(CCO)c1=O,96.3% (active)
11,NCc1ccc(O)c(O)c1O,81.4% (active)
12,C[CH2][Sn]([CH2]C)([O]C(=O)c1cc(OC)c(OC)c(OC)c1)[O][Sn]([CH2]C)([CH2]C)[O]C(=O)c1cc(OC)c(OC)c(OC)c1,9.15%
13,C=CCNCCC1CCCCCC1,97.7% (active)
14,Cc1ccc(/C=C/C(=O)/C=C/c2ccc(C)o2)o1,75% (active)
15,CCCC(=O)c1cc(O)c(O)c(CN(C)Cc2cc(Cl)cc(C)c2O)c1O,49%
16,COC(=O)/C(C#N)=C/c1cc(OC)c(O)cc1Br,46.5%
17,O=C(/C=C/c1ccccc1)CCN1CCOCC1,88.8% (active)
18,c1cc2c(c3c1CN(C1CCCCC1)CO3)OCN(C1CCCCC1)C2,65%
19,CSc1nc2ccccc2s1,-8.3%
20,CC1(C)CC(=O)C(CSC(=O)c2ccccc2)=C(O)C1,-27.6%
